Drawing on ChEMBL document CHEMBL1157539, “Thousands of chemical starting points for antimalarial lead identification” (Nature, 2010), this text covers Inhibition for 34 molecules.

What all share (format): functional
Assay [1] relates to Plasmodium falciparum. The experiment in a line: GSK_TCMDC: Inhibition of Plasmodium falciparum 3D7 in whole red blood cells, using parasite LDH activity as an index of growth. Test compounds present at 2uM.
For assay [2], the system named is Plasmodium falciparum. Briefly: GSK_TCMDC: Inhibition of Plasmodium falciparum Dd2 in whole red blood cells, using parasite LDH activity as an index of growth. Test compounds present at 2uM.
The test system of the next assay is HepG2. The experiment in a line: GSK_TCMDC: Percent inhibition of human HepG2 cell line. Test compounds present at 10uM.

Take `O=C(c1ccc(Cl)cc1)C1CCCN(C2CCN(CCc3ccccc3)CC2)C1` (configuration not stated): the values for the Inhibition in the assay with Plasmodium falciparum [1], in the assay on Plasmodium falciparum [2] and in the assay with HepG2 were 96%, 51% and 37%, respectively.

In the case of `O=C(Nc1cccc(-c2ccc(-c3nc4ccccc4[nH]3)cc2)c1)Nc1ccc2c(c1)OCO2`, the Inhibition (usually how much of the control response was suppressed) was found to be 90% with Plasmodium falciparum [1], 8% in the assay on Plasmodium falciparum [2] and 20% with HepG2.

As for `CCNc1c2ccc(Cl)cc2nc2ccc(OC)cc12.Cl`, the Inhibition was 99% with Plasmodium falciparum [1], 100% with Plasmodium falciparum [2] and 16% in the assay on HepG2.

Turning to `CCOC(=O)NC1=NC(C)(C)N(OCCCOc2ccc(C)cc2C)C(NC(=O)OCC)=N1`, the Inhibition in the assay on Plasmodium falciparum [1] worked out at 95%; in the assay on Plasmodium falciparum [2], 98%; in the assay with HepG2 it was 63%.

Consider `N#Cc1cccc(Nc2nccc(NCC(O)c3ccc(C(F)(F)F)cc3)n2)c1` (configuration not stated), for which the Inhibition in the assay on Plasmodium falciparum [1] is reported as 100%; in the assay on Plasmodium falciparum [2], 98%; in the assay on HepG2, 23%.

As for `CC(O)C(=O)O.COc1cc(Cc2cnc(N)nc2N)c2c(c1OC)OC(C)(C)C=C2`, the results for the Inhibition with Plasmodium falciparum [1], with Plasmodium falciparum [2] and in the assay with HepG2 were 93%, 2% and 7%, respectively.

For the molecule `O=C(NC1CCCCCC1)[C@@H]1CCCN1C(=O)c1ccc(O)c(-c2ccc(Cl)c(Cl)c2)c1`, the Inhibition is 99% in the assay with Plasmodium falciparum [1], 98% in the assay on Plasmodium falciparum [2] and 0% with HepG2.

Consider `Cl.Cn1cnc(-c2ccc3c(c2)CCN(CCC2CCC(NC(=O)/C=C/c4ccc(F)cc4)CC2)CC3)c1` (configuration not stated), for which the Inhibition with Plasmodium falciparum [1] worked out at 90%; in the assay with Plasmodium falciparum [2], 18%; with HepG2 it was 26%.

`COc1cc2c(cc1OC)CN(CCc1ccc(NC(=O)c3cc4cc(Cl)ccc4[nH]3)cc1)CC2`: the Inhibition in the assay on Plasmodium falciparum [1] amounted to 90%; in the assay on Plasmodium falciparum [2], 6%; in the assay on HepG2 it was 3%.

Take `COc1cc2nc(C)nc(Nc3ccc4c(ccn4Cc4ccccc4)c3)c2cc1OC.Cl`: the Inhibition was determined as 100% with Plasmodium falciparum [1], 99% in the assay with Plasmodium falciparum [2] and 2% in the assay on HepG2.

For the molecule `COc1ccc2c(N/N=C/c3ccccc3[N+](=O)[O-])cc(C)nc2c1`, the Inhibition in the assay with Plasmodium falciparum [1] is 100%; in the assay on Plasmodium falciparum [2], 100%; in the assay with HepG2 it was 14%.

Regarding `CCCCCN1CCCC(NS(=O)(=O)c2cccc(C(=O)Nc3cccc(C(F)(F)F)c3)c2)C1.O=C(O)C(F)(F)F` (configuration not stated), the Inhibition was determined as 86% with Plasmodium falciparum [1], 5% with Plasmodium falciparum [2] and 22% in the assay with HepG2.

`O=C(Nc1cccc(-c2cccc(F)c2)c1)C1CCN(Cc2ccc(O)cc2)CC1`: the Inhibition in the assay on Plasmodium falciparum [1] worked out at 87%; with Plasmodium falciparum [2], 2%; in the assay on HepG2, 13%.

Regarding `CN1CCCc2cc(NC(=O)C=Cc3ccc(-c4ccc(F)cc4F)o3)ccc2C1.O=C(O)C(F)(F)F`, the Inhibition in the assay with Plasmodium falciparum [1] is 90%; with Plasmodium falciparum [2], 27%; in the assay on HepG2 it was 5%.

Consider `CN(C)c1ccc(Br)c(Br)c1`, for which the results for the Inhibition with Plasmodium falciparum [1], with Plasmodium falciparum [2] and with HepG2 were 86%, 0% and 17%, respectively.

Take `Cc1ccc(S(=O)(=O)N2CCN(C(=O)c3cc(-c4cccs4)n[nH]3)CC2)c(C)c1`: the Inhibition stood at 85% in the assay with Plasmodium falciparum [1], 81% with Plasmodium falciparum [2] and 0% in the assay on HepG2.

As for `N#Cc1c(-c2ccccc2)cn2c1[nH]c(=O)c1ccccc12`, the Inhibition in the assay on Plasmodium falciparum [1] was 92%; in the assay with Plasmodium falciparum [2], 95%; in the assay on HepG2 it was 0%.

As for `Br.CCCc1cccc(OC)c1OCCCON1C(N)=NC(N)=NC1(C)C`, the Inhibition is 94% with Plasmodium falciparum [1], 97% with Plasmodium falciparum [2] and 65% with HepG2.

Turning to `CCN(CC)c1ccc(C(c2ccc(N(CC)CC)cc2)c2cccc([N+](=O)[O-])c2)cc1`, the Inhibition in the assay on Plasmodium falciparum [1] is given as 91%; in the assay with Plasmodium falciparum [2] it was 68%; in the assay with HepG2 it was 39%.

On to `O=C(Nc1ccc2c(c1)CCC2)c1cnc(N2CCN(c3ccncc3)CC2)c(Cl)c1.O=C(O)C(F)(F)F`, for which the values for the Inhibition with Plasmodium falciparum [1], in the assay with Plasmodium falciparum [2] and in the assay with HepG2 were 100%, 48% and 33%, respectively.

As to `COc1ccc(CCNc2nc(N)c3cc(OC)c(OC)cc3n2)cc1.Cl`, the Inhibition with Plasmodium falciparum [1] came to 100%; in the assay with Plasmodium falciparum [2], 1%; with HepG2, 16%.

In the case of `CCc1cc2c(=O)c(-c3nc(C)cs3)c(N)oc2c(CN2CCCCC2)c1O`, the Inhibition turned out to be 99% in the assay on Plasmodium falciparum [1], 97% in the assay on Plasmodium falciparum [2] and 0% with HepG2.

In the case of `CC(C)(C)Cn1cc(-c2ccc(C(=O)NCCc3ccc(S(C)(=O)=O)cc3)cc2)c(N)n1.CC(C)(C)Cn1ncc(-c2ccc(C(=O)NCCc3ccc(S(C)(=O)=O)cc3)cc2)c1N.O=C(O)C(F)(F)F`, the Inhibition in the assay on Plasmodium falciparum [1] is 86%; with Plasmodium falciparum [2], 10%; with HepG2, 7%.

In the case of `COc1cc(NC(=O)c2sc(-c3ccc(Cl)cc3)cc2Cl)ccc1OCCN1CCCC1.O=C(O)/C=C\C(=O)O`, the Inhibition in the assay on Plasmodium falciparum [1] was found to be 93%; in the assay with Plasmodium falciparum [2], 21%; with HepG2 it was 72%.

Consider `O=C(/C=C/c1ccc(Cl)c(Cl)c1)NCCCCCN1CCC(NC(=O)Nc2cc(F)ccc2F)CC1`, for which the Inhibition with Plasmodium falciparum [1] amounted to 98%; in the assay on Plasmodium falciparum [2] it was 22%; in the assay with HepG2, 78%.

Turning to `Cc1cccc2nc(-c3cccc(-c4ccc(NC(=O)Nc5ccc(Cl)c(Cl)c5)cc4)c3)[nH]c12`, the Inhibition in the assay with Plasmodium falciparum [1] amounted to 100%; in the assay on Plasmodium falciparum [2], 83%; with HepG2 it was 53%.

As for `FC(F)(F)c1ccc2[nH]c(-c3ccc(-c4ccc(CN5CCN(c6ccncc6)CC5)cc4)s3)nc2c1.O=C(O)C(F)(F)F`, the Inhibition was 100% in the assay on Plasmodium falciparum [1], 50% with Plasmodium falciparum [2] and 97% in the assay on HepG2.

For the molecule `Cc1cccc(-n2c(=O)c3c4c(sc3n3c(SCCC(C)C)nnc23)CCCC4)c1`, the results for the Inhibition in the assay with Plasmodium falciparum [1], in the assay on Plasmodium falciparum [2] and in the assay with HepG2 were 90%, 8% and 0%, respectively.

Turning to `CN(Cc1cccc(F)c1)C1CCN(c2cc(NC(=O)c3ccc(F)cc3)ccn2)C1.O=C(O)C(F)(F)F` (configuration not stated), the Inhibition in the assay on Plasmodium falciparum [1] came out at 83%; in the assay on Plasmodium falciparum [2] it was 14%; in the assay with HepG2, 7%.

As for `COc1cccc(Nc2nccc(NCC(O)c3cccc(C(F)(F)F)c3)n2)c1` (configuration not stated), the Inhibition in the assay on Plasmodium falciparum [1] is listed as 96%; in the assay with Plasmodium falciparum [2], 27%; in the assay with HepG2, 6%.

On to `CCCc1cc(=O)[nH]c(-n2nc(C)cc2NC(=O)C(CC)c2ccccc2)n1` (configuration not stated), for which the values for the Inhibition with Plasmodium falciparum [1], in the assay with Plasmodium falciparum [2] and in the assay on HepG2 were 94%, 63% and 41%, respectively.

For the molecule `CCCS(=O)(=O)c1nc(S(=O)(=O)c2ccc(Cl)cc2)c(N2CCCCC2)s1`, the Inhibition with Plasmodium falciparum [1] was determined as 87%; in the assay on Plasmodium falciparum [2], 34%; in the assay on HepG2, 3%.

As for `Br.CC1(C)NC(N)=NC(=N)N1OCCSCc1cc(Cl)sc1Cl`, the Inhibition came to 93% in the assay with Plasmodium falciparum [1], 72% with Plasmodium falciparum [2] and 70% in the assay with HepG2.

For the molecule `COc1ccc(Nc2nc(N3CCCC3)c3ccccc3n2)cc1.Cl`, the Inhibition with Plasmodium falciparum [1] was 100%; in the assay with Plasmodium falciparum [2], 98%; in the assay with HepG2, 40%.
